Reference: article PMC4336329 (PLoS ONE, 2015)
Out of some 310,000 compounds screened, about 14,000 (4.5%) showed an effect of 50% or more. Effects have a minus sign here. This excerpt belongs to a sample that is enriched for strong results.

biological target: human ether-à-go-go-related gene (hERG) potassium channel (human, UniProt Q12809); experiment: primary screen, population patch clamp on CHO cells stably expressing hERG; higher = less effect of the substance
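Further: peak tail current of the secondary pulse compared with the same well before compound.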

Chain of human ether-à-go-go-related gene (hERG) potassium channel (Q12809 whole entry, looked up): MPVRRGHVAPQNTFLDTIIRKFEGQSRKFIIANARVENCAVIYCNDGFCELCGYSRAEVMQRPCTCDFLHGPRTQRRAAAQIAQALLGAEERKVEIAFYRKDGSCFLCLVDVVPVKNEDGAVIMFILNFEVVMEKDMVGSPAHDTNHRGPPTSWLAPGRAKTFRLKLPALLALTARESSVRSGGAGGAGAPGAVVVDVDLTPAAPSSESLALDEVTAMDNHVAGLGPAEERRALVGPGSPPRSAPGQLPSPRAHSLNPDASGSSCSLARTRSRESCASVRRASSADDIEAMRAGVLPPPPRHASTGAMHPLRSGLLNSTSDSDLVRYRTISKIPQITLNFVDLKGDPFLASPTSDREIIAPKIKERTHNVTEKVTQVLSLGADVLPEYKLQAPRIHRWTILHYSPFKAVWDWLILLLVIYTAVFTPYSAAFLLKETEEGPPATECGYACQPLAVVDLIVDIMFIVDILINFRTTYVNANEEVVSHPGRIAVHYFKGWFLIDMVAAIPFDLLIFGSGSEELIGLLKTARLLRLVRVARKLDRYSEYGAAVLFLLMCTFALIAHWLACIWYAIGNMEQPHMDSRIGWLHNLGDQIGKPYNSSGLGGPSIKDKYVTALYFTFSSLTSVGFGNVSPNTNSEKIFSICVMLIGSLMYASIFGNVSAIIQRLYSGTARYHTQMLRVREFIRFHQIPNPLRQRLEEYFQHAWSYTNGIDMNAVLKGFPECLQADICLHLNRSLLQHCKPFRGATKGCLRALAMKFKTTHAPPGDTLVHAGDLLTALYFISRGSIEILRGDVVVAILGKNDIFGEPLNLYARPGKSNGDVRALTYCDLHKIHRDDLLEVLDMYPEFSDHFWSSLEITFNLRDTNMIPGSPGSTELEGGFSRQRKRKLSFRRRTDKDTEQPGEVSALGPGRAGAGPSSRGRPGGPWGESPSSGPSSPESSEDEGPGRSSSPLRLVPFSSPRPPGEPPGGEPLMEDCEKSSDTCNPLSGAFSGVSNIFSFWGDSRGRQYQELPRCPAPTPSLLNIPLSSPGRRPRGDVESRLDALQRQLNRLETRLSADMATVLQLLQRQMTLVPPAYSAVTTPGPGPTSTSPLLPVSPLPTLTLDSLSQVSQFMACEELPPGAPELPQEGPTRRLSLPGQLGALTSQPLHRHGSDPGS

Going from `Cc1ccc2nc(SCC(=O)N3CCN(c4ccccc4)CC3)nc(=O)n2c1` to `Cc1ccn2c(=O)nc(SCC(=O)N3CCN(c4ccccc4)CC3)nc2c1`, the “hERG current change (%, negative = inhibition) at 10uM” value rises from -47.5% to -28.6%.

First: Cc1cccn2c(=O)nc(SCC(=O)N3CCCCC3)nc12
Second: Cc1cccn2c(=O)nc(SCC(=O)N3CCCC3)nc12
The “hERG current change (%, negative = inhibition) at 10uM” value of the first is higher: -18.6% for the first, -22.6% for the second.

First: CC1CCN(C(=O)CSc2nc(=O)n3ccccc3n2)CC1
Second: Cc1ccn2c(=O)nc(SCC(=O)N3CCC(C)CC3)nc2c1
The “hERG current change (%, negative = inhibition) at 10uM” value of the first is higher: 8.67% for the first, -18.4% for the second.

First: Cc1cccn2c(=O)nc(SCC(=O)N3CCC(C)CC3)nc12
Second: Cc1cccn2c(=O)nc(SCC(=O)N3CCOCC3)nc12
The “hERG current change (%, negative = inhibition) at 10uM” value of the first is lower: -39.5% for the first, 9.72% for the second.

First: O=C(CSc1nc(=O)n2ccccc2n1)N1CCN(c2ccccc2)CC1
Second: Cc1cccn2c(=O)nc(SCC(=O)N3CCN(c4ccccc4)CC3)nc12
The “hERG current change (%, negative = inhibition) at 10uM” value of the first is higher: -27.7% for the first, -67.6% for the second.

First: Cc1ccn2c(=O)nc(SCC(=O)N3CCC(Cc4ccccc4)CC3)nc2c1
Second: Cc1ccc2nc(SCC(=O)N3CCC(Cc4ccccc4)CC3)nc(=O)n2c1
The “hERG current change (%, negative = inhibition) at 10uM” value of the first is higher: -55.6% for the first, -65% for the second.

Going from `O=C(CSc1nc(=O)n2ccccc2n1)N1CCC(Cc2ccccc2)CC1` to `Cc1cccn2c(=O)nc(SCC(=O)N3CCC(Cc4ccccc4)CC3)nc12`, the “hERG current change (%, negative = inhibition) at 10uM” value falls from -58.1% to -78.9%.

Going from `Cc1ccc2nc(SCC(=O)N3CCC(C)CC3)nc(=O)n2c1` to `O=C(CSc1nc(=O)n2ccccc2n1)N1CCCc2ccccc21`, the “hERG current change (%, negative = inhibition) at 10uM” value falls from -9.74% to -16.8%.

Compared with `N/C(=N\OC(=O)Cc1ccc([N+](=O)[O-])cc1)c1ccc([N+](=O)[O-])cc1`, `N#Cc1ccc(CN2CCN(C(=O)Cn3nc(C(N)=O)c4ccccc4c3=O)CC2)cc1` is lower in “hERG current change (%, negative = inhibition) at 10uM” value: -24.4% for the first, -70% for the second.

First: CC(=O)c1c(C)n(CCc2ccc(Cl)cc2)c2ccc(O)cc12
Second: CNc1c(NS(=O)(=O)c2ccc(F)c(Cl)c2)c(=O)oc2ccccc12
The “hERG current change (%, negative = inhibition) at 10uM” value of the first is higher: 20.8% for the first, 3.54% for the second.

Compared with `O=C(CSc1nc2c(c(C(F)(F)F)n1)CCc1ccccc1-2)NCc1ccco1`, `O=c1nc(SCc2cccc(C(F)(F)F)c2)nc2ccccn12` is lower in “hERG current change (%, negative = inhibition) at 10uM” value: 2.99% for the first, -37% for the second.

First: COC1(OC)N=C(N)C2(C#N)C(c3ccccc3)NC(C)=CC12C#N (centres unmarked)
Second: COC(=O)CSc1nc(C)c(Oc2ccccc2)c(=O)[nH]1
The “hERG current change (%, negative = inhibition) at 10uM” value of the first is lower: 2.16% for the first, 11.6% for the second.

Going from `COC(=O)CS(=O)(=O)c1cc(Br)cc2c1N(C(C)=O)CC2` to `NC(=O)c1ccccc1OCC(=O)N1CCCc2ccccc21`, the “hERG current change (%, negative = inhibition) at 10uM” value rises from 5.36% to 14.5%.

Going from `COC(=O)C1=C(c2ccccc2OCc2ccccc2)C[C@@H]2CC[C@H]1N2C(=O)NCc1ccc(C(F)(F)F)cc1` to `Cc1nn(CC(=O)N2CCN(Cc3ccccc3)CC2)c(=O)c2ccccc12`, the “hERG current change (%, negative = inhibition) at 10uM” value rises from -4.61% to -2.85%.

Going from `O=S(=O)(Cc1cccc(F)c1)c1c[nH]c2ccccc12` to `O=c1[nH]c(CN2CCc3ccccc3C2)nc2ccccc12`, the “hERG current change (%, negative = inhibition) at 10uM” value falls from 8.65% to 5.47%.

Going from `C=CCSc1nc(=O)n2ccc(C)cc2n1` to `Cc1ccn2c(=O)nc(SCc3cccc(C(F)(F)F)c3)nc2c1`, the “hERG current change (%, negative = inhibition) at 10uM” value falls from -22.9% to -51.5%.

First: CCn1nc(C(=O)N2CCN(Cc3ccc4c(c3)OCO4)CC2)c2ccccc2c1=O
Second: O=C(c1n[nH]c(=O)c2ccccc12)N1CCN(Cc2ccc3c(c2)OCO3)CC1
The “hERG current change (%, negative = inhibition) at 10uM” value of the first is lower: -52.1% for the first, 2.15% for the second.

Going from `CCN1CCN(C(=O)c2nn(-c3ccccc3)c(=O)c3ccccc23)CC1` to `CCn1nc(C(=O)N2CCN(Cc3nc4ccccc4s3)CC2)c2ccccc2c1=O`, the “hERG current change (%, negative = inhibition) at 10uM” value falls from -2.92% to -68.9%.

Compared with `CCn1nc(C(=O)N2CCc3ccccc3C2)c2ccccc2c1=O`, `COc1ccc(CN2CCN(C(=O)Cn3nc(C(=O)O)c4ccccc4c3=O)CC2)cc1F` is lower in “hERG current change (%, negative = inhibition) at 10uM” value: -13.6% for the first, -37.4% for the second.

First: COc1ccc(-n2nc(C(=O)N3CCN(Cc4ccc5c(c4)OCO5)CC3)c3ccccc3c2=O)cc1
Second: O=C(CSCC(=O)N1CCOCC1)Nc1nc(-c2ccccc2)cs1
The “hERG current change (%, negative = inhibition) at 10uM” value of the first is higher: -4.87% for the first, -14.8% for the second.

First: Cc1cc2nc(-c3ccco3)cc(C(F)(F)F)n2n1
Second: CCCc1nc2oc3c(=O)[nH]cnc3c2c2c1CCCC2
The “hERG current change (%, negative = inhibition) at 10uM” value of the first is higher: -5.82% for the first, -56.5% for the second.

Compared with `CC(C)Cc1nc2oc3c(=O)[nH]cnc3c2c2c1CCC2`, `CC(C)Cc1nc2oc3c(=O)[nH]cnc3c2c2c1CCCC2` is higher in “hERG current change (%, negative = inhibition) at 10uM” value: -7.29% for the first, -6.24% for the second.
